DT40 TDP1 CPT: DT40-hTDP1 cell growth loss with CPT; chicken DT40 Tdp1-/-;hTDP1 cells + 20 nM CPT, ATP luminescence, 48 h; Potency, µM (top dose mostly 46.2 µM), actives largely listed as inhibitors; hit rate 12% among 420,000; AID 686979; further: nearly all actives have a fitted effect of over 55% in size
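Chicken DT40 Tdp1-/- cells stably complemented with human TDP1 were seeded at 400 cells/well in medium containing 20 nM camptothecin, exposed to pin-transferred compounds, and grown at 37 °C for at least 48 hr. Viability was read as ATP luminescence.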
TGFb SMAD3 inh: inhibitors of TGF-b signaling. HepG2 CAGA-GFP TGF-b/SMAD3 reporter, GFP fluorescence, 18 h; TGF-beta stimulated, 500 pg/mL final. Potency, µM (top dose mostly 46.1 µM), usual class: inhibitors. hit rate 1.2% among 410,000. AID 588855; further: nearly all actives have a fitted effect of over 65% in size
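HEPG2 CAGA-GFP reporter cells (1000/well, DMEM with 1% FBS) received compounds, then recombinant TGF-beta at 500 pg/mL final for 18 hours at 37 degrees C. Per-cell GFP summed per well was normalised to unstimulated and stimulated DMSO controls before curve fitting.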
TDP1 cell noCPT: qHTS for Inhibitors of human tyrosyl-DNA phosphodiesterase 1 (TDP1): qHTS in cells in absence of CPT; DT40 Tdp1-/- hTDP1 cells, no CPT, ATP luminescence, 48 h; Potency, µM (titrated, usually from 46.2 µM), actives largely listed as inhibitors; hit rate 15% among 420,000; AID 686978, 2013; further: nearly all actives have a fitted effect of over 55% in size
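Chicken DT40 Tdp1-/- cells complemented with human TDP1, screened without camptothecin (DMSO vehicle only), 400 cells/well. Compounds pin-transferred, cells incubated at 37 °C for at least 48 hr. Growth read as ATP-dependent luminescence (CellTiter-Glo, 30 min at RT).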
HepG2 tox: counter-screen for TGF-b inhibitors: cytotoxicity in HepG2 cells; hit rate 0.76% among 410,000; AID 588856; Potency, µM (highest dose often 46.1 µM), actives largely listed as cytotoxic; HepG2 CAGA-GFP viability, ATP luminescence, 18 h
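CellTiter-Glo luminescence gave cytotoxicity after 18 hours at 37 degrees C. The cells were HepG2 CAGA-GFP in 1% FBS DMEM, stimulated with 500 pg/mL TGF-beta after compound addition. %Activity was normalised to no-cell wells (complete cell-killing) and DMSO (no toxicity), and curves were fitted and classified.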
TDP1 inh: inhibitors of human tyrosyl-DNA phosphodiesterase TDP1 | Q9NUW8 | Potency, µM (top dose mostly 130 µM), most hits filed as inhibitors | recombinant TDP1, AlphaScreen DNA substrate cleavage | hit rate 0.28% among 350,000; further: nearly all actives have a fitted effect of over 40% in size
Target sequence (Q9NUW8 whole entry, looked up): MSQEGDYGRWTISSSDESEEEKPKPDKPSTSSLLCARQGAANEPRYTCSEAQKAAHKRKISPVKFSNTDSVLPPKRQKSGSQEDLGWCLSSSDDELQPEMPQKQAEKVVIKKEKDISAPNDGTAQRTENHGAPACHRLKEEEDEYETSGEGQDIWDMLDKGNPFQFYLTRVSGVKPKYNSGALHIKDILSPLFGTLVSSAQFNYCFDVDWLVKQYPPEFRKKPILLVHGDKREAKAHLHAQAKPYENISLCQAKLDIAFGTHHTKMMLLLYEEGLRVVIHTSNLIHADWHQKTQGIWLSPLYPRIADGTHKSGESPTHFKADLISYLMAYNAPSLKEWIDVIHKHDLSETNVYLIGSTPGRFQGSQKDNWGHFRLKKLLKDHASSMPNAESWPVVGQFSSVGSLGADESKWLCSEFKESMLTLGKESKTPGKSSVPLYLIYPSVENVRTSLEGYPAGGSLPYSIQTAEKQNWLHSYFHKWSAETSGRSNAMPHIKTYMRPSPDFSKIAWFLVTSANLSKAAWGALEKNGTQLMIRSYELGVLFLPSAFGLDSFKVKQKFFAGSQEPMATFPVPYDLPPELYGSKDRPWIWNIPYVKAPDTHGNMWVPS
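Recombinant E. coli-expressed Tdp1 (1 nM) preincubated with compound 15 min at RT, then 5'-biotin/3'-phosphotyrosine-FITC DNA substrate (15 nM) added for 5 min. AlphaScreen beads (10 ug/ml) added, 10 min RT; tyrosine-FITC cleavage read as signal loss.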
IL1B secr inh: inhibitors of inflammasome signaling (IL-1 beta secretion); activity change, % at 57.5 µM; hit rate 4.7% among 360,000; AID 743279; THP-1 LPS/ATP IL-1B secretion, AlphaLISA, 16 h; hits give low values; in the data active means activity change below about -50%; inconclusive means mostly about -30% to -49%
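Secreted IL-1B measured by AlphaLISA bead assay after 16 h compound exposure of THP-1 cells; compounds (final up to 57.5 uM) added 1 h before LPS (250 ng/mL) and ATP (1.25 mM) stimulation; lower signal means less secretion.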
Large screens that a line does not name were inactive; ! = a repeat was not active. Compounds with a hit are over-represented: about 19% of the library has one in this group of screens. Unless noted, the call rests on the fitted dose curve; in most records, active means well fitted curve in the direction sought with a large enough effect; inconclusive means small, poorly fitted or top-dose-only effect, or another doubt; inactive means no such curve, though single readings can be large; an effect the other way counts as inactive or inconclusive.

CCN1CCN(c2ncc3c(n2)CCN(Cc2ccccc2C)C3)CC1	DT40 TDP1 CPT inconclusive, TDP1 cell noCPT inconclusive (no result: IL1B secr inh)
O=c1oc(-c2ccccc2Cl)nc2ccsc12	DT40 TDP1 CPT inconclusive, TGFb SMAD3 inh inconclusive, TDP1 cell noCPT 15µM
CCOC(=O)c1nn(-c2ccccc2)c(=O)cc1OCC(=O)Nc1cccc(OC)c1	none
CCCc1ccc(OCc2ccc(C(=O)N3CCCC3)o2)cc1	DT40 TDP1 CPT inconclusive, TGFb SMAD3 inh inconclusive, TDP1 cell noCPT 21µM (no result: TDP1 inh)
Cc1ncc2c(c1CNC(=O)c1cncs1)CCN(C(=O)c1csc(-c3cccs3)n1)C2	none (no result: TGFb SMAD3 inh, HepG2 tox, TDP1 inh, IL1B secr inh)
CCn1c(SCC(=O)N2CCCc3ccccc32)nc2c(c1=O)SC(C)C2 (stereo not given)	DT40 TDP1 CPT 16µM, TDP1 cell noCPT inconclusive (no result: TDP1 inh)
O=[N+]([O-])c1cc(Cl)cc(C2=NCCN2)c1	DT40 TDP1 CPT 18.4µM, TDP1 cell noCPT inconclusive
COc1ccc(-c2ccc(CN3C(C(C)C)C(=O)N(Cc4cn(CCC5OCCCO5)nn4)CCS3(=O)=O)cc2)cc1OC (stereo not given)	DT40 TDP1 CPT inconclusive, TDP1 cell noCPT inconclusive (no result: TDP1 inh)
Cc1[nH]c2ccccc2c1C=NNC(=O)c1cc(-c2cccnc2)nc2ccccc12	DT40 TDP1 CPT 13µM, TDP1 cell noCPT 7.3µM
O=C(Nc1ccc(O)c2c(=O)cc(-c3ccccc3Cl)oc12)c1ccc(Br)cc1	none (no result: DT40 TDP1 CPT, TGFb SMAD3 inh, TDP1 cell noCPT, HepG2 tox, IL1B secr inh)
CC[n+]1c(/C=C/c2c[nH]c3ccccc23)ccc2cc(C)ccc21	DT40 TDP1 CPT 1.16µM, TDP1 cell noCPT 1.16µM, IL1B secr inh -100.1
Cc1nn(CCC(=O)NC(C)C)c(=O)c2nn(-c3ccccc3)c(C)c12	none (no result: IL1B secr inh)
CCC(NC(=O)Nc1ccc(OC)c(OC)c1)c1c(-n2cccc2)sc2c1CCN(C)C2 (stereo not given)	DT40 TDP1 CPT inconclusive, TGFb SMAD3 inh inconclusive, TDP1 cell noCPT inconclusive (no result: IL1B secr inh)
NC(=O)CSc1nnnn1-c1cccc(O)c1	none (no result: IL1B secr inh)
CCOc1cc(CNc2ccc(O)cc2)ccc1OCc1ccc(Cl)cc1Cl	DT40 TDP1 CPT 14.6µM, TGFb SMAD3 inh inconclusive, TDP1 cell noCPT 14.6µM, IL1B secr inh -106.3
CCOC(=O)C1CCN(C(=O)c2ccc3c(c2)sc2nc(-c4ccc(C)cc4)cn23)CC1	TGFb SMAD3 inh inconclusive, TDP1 cell noCPT inconclusive (no result: IL1B secr inh)
Cc1ccc2nc(-c3ccc(Cl)cc3)c(Cc3ccccc3C(F)(F)F)n2c1	DT40 TDP1 CPT 25.9µM, TDP1 cell noCPT inconclusive (no result: TDP1 inh)
CNC(=O)C(=O)Nc1nc(C23CC4CC(CC(C4)C2)C3)cs1	none
COc1ccc(N(C(=O)c2ccc(Br)o2)C2C=CS(=O)(=O)C2)c(OC)c1 (stereo not given)	DT40 TDP1 CPT inconclusive, TDP1 cell noCPT 18µM
Cc1c(Cl)cccc1NC(=O)CN1C(=O)COc2ccc(S(=O)(=O)N3CCOCC3)cc21	none (no result: IL1B secr inh)
Cc1ccccc1[C@H](NC1c2ccccc2C=Cc2ccccc21)P(=O)(c1ccccc1)c1ccccc1	DT40 TDP1 CPT inconclusive, TDP1 cell noCPT inconclusive, IL1B secr inh -74 (no result: TGFb SMAD3 inh, HepG2 tox, TDP1 inh)
Fc1ccc(CSc2ccc3nnc(-c4ccccn4)n3n2)cc1	TDP1 cell noCPT inconclusive
CN(Cc1ccc(Cl)c(Cl)c1)C(c1cc2ccccc2o1)c1nnnn1C(C)(C)C (stereo not given)	DT40 TDP1 CPT inconclusive, TDP1 cell noCPT 21µM (no result: TGFb SMAD3 inh, HepG2 tox, TDP1 inh)
COc1cc(/C=C/C(=O)Nc2ccc(N3CCCCC3)c(S(=O)(=O)Nc3ccccc3Cl)c2)cc(OC)c1OC	DT40 TDP1 CPT inconclusive, TDP1 cell noCPT 2.6µM
O=C(N[C@H]1C/C=C\C[C@@H](CC(=O)N(CCO)Cc2ccccc2)C(=O)N2CCC[C@H]2COC1=O)OCC1c2ccccc2-c2ccccc21	DT40 TDP1 CPT 13µM, TDP1 cell noCPT 18.4µM
CCOC(=O)c1[nH]c(C)c(CCC(=O)Nc2cccc(C(F)(F)F)c2)c1C	DT40 TDP1 CPT inconclusive, TDP1 cell noCPT inconclusive (no result: IL1B secr inh)
Cc1ccccc1CN1C(=O)c2ccccc2Sc2ccc(C(=O)N3CCOCC3)cc21	DT40 TDP1 CPT inconclusive, TGFb SMAD3 inh inconclusive, TDP1 cell noCPT 18.4µM (no result: IL1B secr inh)
Cc1cc(=O)[nH]c(SCC(=O)Nc2nc(-c3ccccc3)cs2)n1	none
CC(=O)c1ccc(NC(=O)c2ncn(-c3ccccc3)n2)cc1	DT40 TDP1 CPT inconclusive (no result: IL1B secr inh)
Oc1ccc(NCc2ccccc2OCc2ccccc2F)cc1	DT40 TDP1 CPT 18.4µM, TGFb SMAD3 inh 10µM!, TDP1 cell noCPT 16.4µM, HepG2 tox 11.2µM!
CCOC(=O)c1c(NC(NC(C)=O)C(Cl)(Cl)Cl)sc2c1CCCC2 (stereo not given)	DT40 TDP1 CPT 16.4µM, TGFb SMAD3 inh inconclusive, TDP1 cell noCPT inconclusive
CCCCOc1ccc(OCCNC(=O)c2ccco2)cc1	DT40 TDP1 CPT inconclusive, TDP1 cell noCPT 16µM
CC1=C(c2ccc(C)c(C)c2)S(=O)(=O)N=C1N1CCC(C(=O)N2CCC(C)CC2)CC1	DT40 TDP1 CPT inconclusive, TGFb SMAD3 inh inconclusive, TDP1 cell noCPT 6.5µM (no result: IL1B secr inh)
Cc1nc2cc(NC(=O)[C@@H]3C[C@@H](Sc4ccccn4)CN3Cc3ccccc3F)ccc2s1	none (no result: TGFb SMAD3 inh, HepG2 tox, TDP1 inh, IL1B secr inh)
CC(C)(C)c1ccc(C(=O)NC(=S)NCc2cccnc2)cc1	DT40 TDP1 CPT 16.4µM, TDP1 cell noCPT 18.4µM
CCN(CC)CCN(C)C(c1cc2ccccc2o1)c1nnnn1C(C)(C)C (stereo not given)	DT40 TDP1 CPT inconclusive, TDP1 cell noCPT inconclusive (no result: TGFb SMAD3 inh, HepG2 tox, TDP1 inh)

High-throughput results deposited in PubChem BioAssay by National Center for Advancing Translational Sciences (NCATS).
